This note sets out measurements from PubChem BioAssay (Tox21).

Calls of active or inactive are those of the source. A call without a number means that no potency is given here. Calls follow the shape of the full dose curve.

The target of this test is Acetylcholinesterase (Homo sapiens) (UniProt P22303). The test is described as follows: Acetylcholinesterase (AChE) small molecule antagonists: enzyme-based qHTS assay with human liver microsomes (AID 1347399). Also: nearly all actives have a fitted effect of over 60% in size. The settings on record: Potency: qHTS inhibition; outcome: qHTS inhibition; series mostly up to 115 µM. An outline of the steps: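 Recombinant human AChE (50 mU/mL in the enzyme mix) and human liver microsomes (0.25 mg/mL final) were preincubated with compound and NADPH (0.25 mg/mL final) for 30 min at 37 C. Acetylthiocholine/DTNB was then added; thiocholine was read colorimetrically after 10 min at room temperature.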
Sequence of Acetylcholinesterase (Homo sapiens) (P22303 whole entry, looked up): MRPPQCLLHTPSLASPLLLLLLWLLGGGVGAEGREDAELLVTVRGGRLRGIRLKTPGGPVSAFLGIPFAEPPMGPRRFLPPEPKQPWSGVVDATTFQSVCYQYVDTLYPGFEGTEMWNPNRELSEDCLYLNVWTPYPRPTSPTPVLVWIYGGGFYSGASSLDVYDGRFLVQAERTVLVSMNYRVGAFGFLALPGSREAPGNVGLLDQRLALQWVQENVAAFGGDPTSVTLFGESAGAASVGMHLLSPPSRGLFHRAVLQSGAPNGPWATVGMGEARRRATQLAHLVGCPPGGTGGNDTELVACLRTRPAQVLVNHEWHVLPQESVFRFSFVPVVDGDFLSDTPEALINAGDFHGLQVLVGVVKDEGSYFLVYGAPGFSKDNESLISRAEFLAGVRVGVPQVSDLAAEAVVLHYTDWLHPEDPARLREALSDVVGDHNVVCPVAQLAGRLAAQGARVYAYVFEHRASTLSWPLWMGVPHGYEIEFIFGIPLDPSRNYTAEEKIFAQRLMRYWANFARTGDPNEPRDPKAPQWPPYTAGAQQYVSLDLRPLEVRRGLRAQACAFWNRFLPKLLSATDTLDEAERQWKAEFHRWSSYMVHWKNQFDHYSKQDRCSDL
On the technique in general: Quantitative high-throughput screening tests each substance at several concentrations.
Consider `CCCCNC(=S)NCCCC`, for which the Potency entry was “inactive”.

For the compound `CCCC/C=C/CCCCO`, the Potency result was “inactive”.

Consider `COCC(C)N` (stereo not given), for which the Potency result is “inactive”.

Turning to `Clc1ccccc1C(c1ccccc1)(c1ccccc1)n1ccnc1`, the Potency entry is “inactive”.

As for `Cc1[nH]nc2c1N=C(c1ccccc1Cl)c1cc([N+](=O)[O-])ccc1N2`, the Potency entry is “inactive”.

As for `COc1cccc(N(C)C(=S)Oc2ccc3c(c2)CCCC3)n1`, the Potency result is “inactive”.

Consider `CCc1nccnc1CC`, for which the activity change, negative = inhibition was 0.443% [at 23.6 µM] (inactive).

`O=C(NCc1ncc(C(F)(F)F)cc1Cl)c1c(Cl)cccc1Cl`: the Potency result is “inactive”.

With `C=CCn1c(=O)n([C@@H]2O[C@H](CO)[C@@H](O)[C@H]2O)c2nc(N)[nH]c(=O)c21`, the Potency result was “inactive”.

Turning to `CCCCCCCCC(=O)OCC`, the Potency entry is “inactive”.

On to `Cc1cccc(Nc2ccncc2S(=O)(=O)NC(=O)NC(C)C)c1`, for which the Potency entry was “inactive”.

With `Cn1nnc2c(C(N)=O)ncn2c1=O`, the Potency entry is “inactive”.

`CCCCCCS`: the Potency entry was “inactive”.

For `Cc1cc(C)c(/C=C2\C(=O)Nc3ccccc32)[nH]1`, the Potency result was “inactive”.

On to `O=C1OCc2ccccc21`, for which the Potency entry was “inactive”.

For `COc1ccc(-c2cc(C(F)F)nn2-c2ccc(S(N)(=O)=O)cc2)cc1F`, the Potency entry was “inactive”.

For `CCCCCCCC(=O)OCC(O)CO` (stereo not given), the Potency result was “inactive”.

As to `CNC(=O)Nc1ccc(Cl)c(Cl)c1`, the Potency result was “inactive”.

Consider `CC(C)OC(=O)C(C)(C)Oc1ccc(C(=O)c2ccc(Cl)cc2)cc1`, for which the Potency entry was “inactive”.

`N#Cc1ccccc1O`: the Potency result was “inactive”.

Consider `CCCCCCCCCCC`, for which the Potency entry is “inactive”.

As for `NC(=S)Nc1cccc2ccccc12`, the activity change, negative = inhibition was 0.729% [at 10.5 µM] (inactive).

Take `CCCCCCCC(C)=O`: the Potency result is “inactive”.

For the compound `Cc1cccc(C)c1NC(=O)CN1CCN(CCCC(c2ccc(F)cc2)c2ccc(F)cc2)CC1`, the Potency entry was “inactive”.

Take `CCN=C1C=CC(=C(c2ccc(N(CC)CC)cc2)c2ccc(N(CC)CC)cc2)c2ccccc21`: the Potency entry is “inactive”.

For `O=C(CC(C(=O)OC1CCCCC1)S(=O)(=O)O)OC1CCCCC1` (stereo not given), the Potency entry is “inactive”.

On to `CC(C)(C)c1n[nH]c(=S)n(N)c1=O`, for which the Potency result was “inactive”.

Consider `CCOC(N)=O`, for which the Potency result was “inactive”.

Consider `Cc1ccc(S(=O)(=O)NC(=O)NC2CCCCC2)cc1`, for which the Potency entry was “inactive”.

Regarding `CC/C=C\C#N`, the Potency entry is “inactive”.

In the case of `[Na+]`, the Potency entry is “inactive”.

In the case of `CC1=CC(C)C(C=O)C(C)C1` (stereo not given), the Potency entry is “inactive”.

Consider `C/C=C(\C)C(=O)OC/C=C(\C)CCC=C(C)C`, for which the Potency entry was “inactive”.

As to `CC(=O)Nc1c(I)cc(I)c(C(=O)O)c1I`, the Potency result was “inactive”.

For `CC(C)(C)c1cc(/C=C2\SC(=N)NC2=O)cc(C(C)(C)C)c1O`, the compound was called inactive.

Regarding `Cc1cccc(OCCOc2cccc(C)c2)c1`, the Potency result is “inactive”.

In the case of `O=C(NCCCN1CCOCC1)c1ccc(Cl)cc1`, the Potency entry is “inactive”.

Consider `O=C(O)c1cc(O)c(O)c(O)c1`, for which the Potency result is “inactive”.

As for `C=CC(=O)OCCCCCCCC`, the Potency result is “inactive”.

`CCCCCC[C@@H](CCC)C(=O)O`: the Potency entry is “inactive”.
